# From PubChem BioAssay (EPA / NIEHS)
# Calls of active or inactive are those of the source. The calls were made as follows: active = hit-call score of the fitted dose curve at least 0.9, where 1 is the maximum; inactive = score below 0.9.
# Legend:
# [1] = ATG_CRE_CIS: Attagene CIS-FACTORIAL HepG2 Assay for human cAMP Responsive Element (CRE) binding protein 3 (AID 2282926); conditions: HepG2 CRE cis-reporter, Attagene multiplexed mRNA; actives raise or lower the signal
# Procedure, shortened: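 Endogenous CRE-binding activity in HepG2 is reported through a cis-regulated transfected reporter. Following a day of exposure, mRNA levels are determined by reverse transcription PCR and fluorescent fragment analysis; fits run in both directions versus DMSO.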
# [2] = target: CCAAT/enhancer-binding protein beta (Homo sapiens) (UniProt P17676); assay: ATG_C_EBP_CIS: Attagene CIS-FACTORIAL HepG2 Assay for human CCAAT/Enhancer Binding Protein (C/EBP) beta (AID 2282927); conditions: HepG2 Attagene cis-factorial transcription factor reporter; actives raise or lower the signal
# Sequence of CCAAT/enhancer-binding protein beta (Homo sapiens) (P17676 whole entry, looked up, the tested form may be a part): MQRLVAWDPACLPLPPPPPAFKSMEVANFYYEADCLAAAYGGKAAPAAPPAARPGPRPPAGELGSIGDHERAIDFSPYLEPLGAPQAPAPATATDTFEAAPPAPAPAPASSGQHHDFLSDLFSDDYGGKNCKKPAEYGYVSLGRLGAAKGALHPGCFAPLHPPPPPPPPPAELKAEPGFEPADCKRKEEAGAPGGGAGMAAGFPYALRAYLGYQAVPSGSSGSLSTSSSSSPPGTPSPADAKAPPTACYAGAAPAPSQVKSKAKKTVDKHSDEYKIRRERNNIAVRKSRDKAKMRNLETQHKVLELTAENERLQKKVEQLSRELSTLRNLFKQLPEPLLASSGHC
# Procedure, shortened: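 Chemical-treated HepG2 cells (24 h) bearing cis-regulated reporter constructs were processed for total RNA, then reverse transcription, PCR amplification, fluorescent primer extension and fragment analysis; gain- and loss-of-signal were fitted against DMSO.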
# [3] = ATG_CMV_CIS: Attagene CIS-FACTORIAL HepG2 Assay for human CMV (Internal Marker) (AID 2282928); conditions: HepG2 CMV promoter reporter, transcription factor profiling; actives raise or lower the signal;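 also: endpoint acts as a background internal control marker rather than a target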
# Procedure, shortened: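 Endogenous transcription factor activity read in HepG2 via transfected cis-promoter reporter units. After 24 h dosing, reporter mRNA measured by RT-PCR/capillary electrophoresis; gain or loss of signal fit relative to DMSO.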
# [4] = ATG_DR4_LXR_CIS: Attagene CIS-FACTORIAL HepG2 Assay for human Liver X Receptor (LXR), DR4 submotif (AID 2282929); conditions: HepG2 Attagene DR4 cis-reporter, mRNA transcription; actives raise or lower the signal
# Procedure, shortened: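 After transient transfection with multiplexed cis-promoter reporter units, HepG2 cells received test chemicals for 24 h. Reporter mRNA induction, detected by fluorescence after RT-PCR and capillary electrophoresis, was scored relative to DMSO.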
# [5] = target: Aryl hydrocarbon receptor (Homo sapiens) (UniProt P35869); assay: ATG_Ahr_CIS: Attagene CIS-FACTORIAL HepG2 Assay for human Aryl Hydrocarbon Receptor (Ahr) (AID 2282930); conditions: HepG2 AhR cis-factorial reporter transcription; actives raise or lower the signal
# Sequence of Aryl hydrocarbon receptor (Homo sapiens) (P35869 whole entry, looked up): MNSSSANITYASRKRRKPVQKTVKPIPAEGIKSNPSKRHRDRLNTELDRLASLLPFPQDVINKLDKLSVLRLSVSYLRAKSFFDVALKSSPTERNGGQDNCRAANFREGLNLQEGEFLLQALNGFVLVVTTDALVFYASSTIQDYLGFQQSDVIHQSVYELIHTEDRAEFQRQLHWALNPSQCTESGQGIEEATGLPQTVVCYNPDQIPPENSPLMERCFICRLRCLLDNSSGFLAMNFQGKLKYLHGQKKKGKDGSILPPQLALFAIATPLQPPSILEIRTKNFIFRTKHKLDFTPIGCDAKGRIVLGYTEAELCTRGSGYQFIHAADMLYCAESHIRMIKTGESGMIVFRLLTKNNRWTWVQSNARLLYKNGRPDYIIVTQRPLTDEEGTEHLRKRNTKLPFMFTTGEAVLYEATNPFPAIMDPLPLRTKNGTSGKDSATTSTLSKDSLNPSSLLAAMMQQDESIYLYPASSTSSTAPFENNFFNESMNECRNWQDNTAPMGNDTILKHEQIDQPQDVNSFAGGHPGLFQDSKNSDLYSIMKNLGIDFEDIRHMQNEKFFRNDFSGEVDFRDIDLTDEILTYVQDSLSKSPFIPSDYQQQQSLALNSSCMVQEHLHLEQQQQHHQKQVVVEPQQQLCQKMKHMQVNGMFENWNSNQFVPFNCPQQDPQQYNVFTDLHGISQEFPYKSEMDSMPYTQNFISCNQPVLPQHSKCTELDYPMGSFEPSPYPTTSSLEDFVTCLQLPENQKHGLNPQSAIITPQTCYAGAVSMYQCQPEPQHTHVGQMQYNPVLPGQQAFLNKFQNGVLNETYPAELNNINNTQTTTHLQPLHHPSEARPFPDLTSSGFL
# Procedure, shortened: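 Following 24 h of chemical dosing, transfected HepG2 liver cells with cis-driven reporter units were lysed for RNA; reporter mRNA was quantified via RT-PCR and capillary electrophoresis, and responses fitted bidirectionally from DMSO.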
# [6] = ATG_AP_1_CIS: Attagene CIS-FACTORIAL HepG2 Assay for human Activator Protein 1 (AP-1) (AID 2282931); conditions: HepG2 Attagene cis-factorial AP-1 reporter mRNA; actives raise or lower the signal
# Procedure, shortened: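 After 24 h incubation with test chemical, RNA from transfected HepG2 cells was reverse-transcribed, amplified, fluorescently labelled and digested before capillary electrophoresis. Reporters were driven by cis-regulatory promoters; activity fitted bidirectionally versus DMSO.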
# [7] = ATG_AP_2_CIS: Attagene CIS-FACTORIAL HepG2 Assay for human Activator Protein 2 (AP-2) (AID 2282932); conditions: HepG2 AP-2 cis-reporter, Attagene transcription factor profiling; actives raise or lower the signal
# Procedure, shortened: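 Bidirectional curve fitting against DMSO was applied to reporter mRNA signals from HepG2 cells 24 h after dosing. Cis-promoter reporter units, transiently transfected, were read by RT-PCR plus capillary electrophoresis.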
# [8] = ATG_BRE_CIS: Attagene CIS-FACTORIAL HepG2 Assay for human Bone Morphogenetic Protein (BMP) Response Element (BRE) (AID 2282933); conditions: HepG2 BMP response element reporter, Attagene transcription factor profiling; actives raise or lower the signal
# Procedure, shortened: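 Multiplexed cis-reporter assay, HepG2, 24 h exposure. mRNA from reporter units quantified via RT-PCR/CE; DMSO baseline; bidirectional curve fit.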
# [9] = target: Transcription factor E2F1 (Homo sapiens) (UniProt Q01094); assay: ATG_E2F_CIS: Attagene CIS-FACTORIAL HepG2 Assay for human E2F Transcription Factor 1 (AID 2282935); conditions: HepG2 Attagene cis-reporter, E2F reporter RNA transcripts; actives raise or lower the signal
# Sequence of Transcription factor E2F1 (Homo sapiens) (Q01094 whole entry, looked up): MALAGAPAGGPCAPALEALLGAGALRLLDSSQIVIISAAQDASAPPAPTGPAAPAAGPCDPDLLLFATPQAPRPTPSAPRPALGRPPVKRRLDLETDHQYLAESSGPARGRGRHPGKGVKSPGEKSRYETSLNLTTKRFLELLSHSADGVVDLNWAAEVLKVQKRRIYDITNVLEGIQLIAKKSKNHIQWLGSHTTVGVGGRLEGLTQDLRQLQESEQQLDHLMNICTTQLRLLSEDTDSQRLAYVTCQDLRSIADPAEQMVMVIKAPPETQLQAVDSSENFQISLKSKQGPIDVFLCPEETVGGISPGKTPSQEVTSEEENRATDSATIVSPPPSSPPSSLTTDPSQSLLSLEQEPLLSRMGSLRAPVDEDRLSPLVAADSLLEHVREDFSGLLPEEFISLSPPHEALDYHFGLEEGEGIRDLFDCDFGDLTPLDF
# Procedure, shortened: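 Multiplexed cis-reporter assay: HepG2, transient transfection, 24 h dosing, mRNA quantitation by labeled RT-PCR and CE.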
# [10] = ATG_E_Box_CIS: Attagene CIS-FACTORIAL HepG2 Assay for human Enhancer Box (E-box) (AID 2282936); conditions: HepG2 E-box cis-reporter transcription, actives raise or lower the signal
# Procedure, shortened: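 Multiplexed CIS reporter system in transiently transfected HepG2 cells measures native transcription factor activity. Reporter RNA after 24 h exposure is profiled by RT-PCR-capillary electrophoresis.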
# [11] = ATG_M_61_CIS: Attagene CIS-FACTORIAL HepG2 Assay for M61 Transcription Factor (Internal Marker) (AID 2282937); conditions: HepG2 Attagene CIS-FACTORIAL M61 internal marker reporter; actives raise or lower the signal
# Procedure, shortened: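 Using transiently transfected HepG2 liver cells, reporter transcript levels were assessed 24 h post-dosing by RT-PCR and capillary electrophoresis. Changes in either direction were fitted relative to DMSO controls.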
# [12] = ATG_EGR_CIS: Attagene CIS-FACTORIAL HepG2 Assay for human Early Growth Response 1 (EGR1) (AID 2282938); conditions: HepG2 Attagene CIS-FACTORIAL EGR reporter mRNA; actives raise or lower the signal
# Procedure, shortened: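 Fluorescent capillary-electrophoresis signal of reporter cDNA fragments serves as read-out. HepG2 cells bear transiently transfected cis-promoter reporter units and are exposed 24 h; gain- or loss-of-signal is fitted against DMSO.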
# [13] = ATG_M_19_CIS: Attagene CIS-FACTORIAL HepG2 Assay for M19 Transcription Factor (Internal Marker) (AID 2282939); conditions: HepG2 Attagene CIS-FACTORIAL M19 internal marker reporter; actives raise or lower the signal
# Procedure, shortened: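 Signals come from fluorescence of labelled reporter-specific PCR fragments resolved by capillary electrophoresis, following 24 h treatment of HepG2 cells transfected with cis-promoter reporter units; activity was fitted in both directions relative to DMSO.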
# [14] = ATG_Ets_CIS: Attagene CIS-FACTORIAL HepG2 Assay for human Erythroblast Transformation Specific (ETS) (AID 2282941); conditions: HepG2 ETS cis-reporter transcription, actives raise or lower the signal
# Procedure, shortened: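 Steps: transfect HepG2 with multiple reporter units; treat compound 24 h; isolate RNA, DNase-treat, reverse-transcribe; PCR-amplify, label with 6-FAM, digest with HpaI; separate by capillary electrophoresis. Activity fitted both directions versus DMSO.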
# [15] = ATG_FoxO_CIS: Attagene CIS-FACTORIAL HepG2 Assay for human Forkhead box O (FoxO) (AID 2282943); conditions: HepG2 Attagene cis-reporter, FoxO element, mRNA; actives raise or lower the signal
# Procedure, shortened: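 24 h chemical exposure, HepG2 with transient cis-MRTU transfection. RNA extraction, oligo(dT) RT, reporter-specific PCR, primer-extension labelling, HpaI digestion, CE fragment analysis; bidirectional fit, DMSO baseline.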
# [16] = ATG_GATA_CIS: Attagene CIS-FACTORIAL HepG2 Assay for human GATA Binding Protein (AID 2282944); conditions: HepG2 GATA cis-element reporter, Attagene multiplex mRNA; actives raise or lower the signal
# Procedure, shortened: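 After transfecting HepG2 cells with multiple cis-regulated reporter units, chemicals are dosed for 24 h; isolated RNA undergoes RT-PCR and fluorescent labeling before capillary electrophoresis, with activity expressed against DMSO.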
# [17] = ATG_GLI_CIS: Attagene CIS-FACTORIAL HepG2 Assay for human Zinc Finger Protein GLI1 (AID 2282945); conditions: HepG2, Attagene cis-factorial reporter mRNA, GLI element; actives raise or lower the signal
# Procedure, shortened: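 HepG2 cells transiently transfected with cis-promoter multiplexed reporter units report endogenous transcription factor activity. After 24 h chemical exposure, reporter mRNA was quantified by RT-PCR, 6-FAM labelling, HpaI digestion and capillary electrophoresis, with bidirectional fitting against DMSO.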
# [18] = target: Hepatocyte nuclear factor 3-beta (Homo sapiens) (UniProt Q9Y261); assay: ATG_FoxA2_CIS: Attagene CIS-FACTORIAL HepG2 Assay for human Forkhead box A2 (FOXA2) (AID 2282942); conditions: HepG2 cis-reporter transcription factor activity, 24 h; actives raise or lower the signal
# Sequence of Hepatocyte nuclear factor 3-beta (Homo sapiens) (Q9Y261 whole entry, looked up, the tested form may be a part): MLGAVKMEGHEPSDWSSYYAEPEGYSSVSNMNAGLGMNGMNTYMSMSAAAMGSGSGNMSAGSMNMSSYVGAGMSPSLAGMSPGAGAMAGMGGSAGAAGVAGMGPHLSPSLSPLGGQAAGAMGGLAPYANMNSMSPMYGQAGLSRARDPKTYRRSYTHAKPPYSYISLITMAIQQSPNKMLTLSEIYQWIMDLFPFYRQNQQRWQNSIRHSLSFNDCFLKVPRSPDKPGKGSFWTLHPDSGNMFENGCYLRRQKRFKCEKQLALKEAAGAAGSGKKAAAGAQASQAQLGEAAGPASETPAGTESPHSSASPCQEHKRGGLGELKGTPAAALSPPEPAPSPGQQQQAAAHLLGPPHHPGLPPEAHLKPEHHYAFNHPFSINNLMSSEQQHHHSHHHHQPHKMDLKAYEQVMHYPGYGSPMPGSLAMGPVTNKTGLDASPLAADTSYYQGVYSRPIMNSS
# Procedure, shortened: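 Fluorescence signal of reporter cDNA fragments, separated by capillary electrophoresis, reflects endogenous transcription factor activity in transfected HepG2 after 24 h. Both increases and decreases fitted against DMSO.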
# [19] = ATG_ERE_CIS: Attagene CIS-FACTORIAL HepG2 Assay for Estrogen Response Element (ERE) (AID 2282940); conditions: HepG2 ERE cis-reporter, Attagene RNA transcript; actives raise or lower the signal
# Procedure, shortened: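 Fluorescence of capillary-separated, FAM-labelled reporter cDNA fragments indicates reporter mRNA levels in HepG2 cells exposed to chemicals for 24 h. Transient transfection with cis-regulated units; data fitted in both directions against DMSO.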
smiles,measurement,setting,value
O=C(O)COCCN1CCN(C(c2ccccc2)c2ccc(Cl)cc2)CC1 (centres undefined),outcome,[1],inactive
same,outcome,[2],inactive
same,outcome,[3],inactive
same,outcome,[4],inactive
same,outcome,[5],inactive
same,outcome,[6],inactive
same,outcome,[7],inactive
same,outcome,[8],inactive
same,outcome,[9],inactive
same,outcome,[10],inactive
same,outcome,[11],inactive
same,outcome,[12],inactive
same,outcome,[13],inactive
same,outcome,[14],inactive
same,outcome,[15],inactive
same,outcome,[16],inactive
same,outcome,[17],inactive
Cc1ccc(C(=O)c2cc(O)c(O)c([N+](=O)[O-])c2)cc1,outcome,[1],inactive
same,outcome,[2],inactive
same,AC50,[3],26.3 µM (active)
same,outcome,[4],inactive
same,outcome,[5],inactive
same,outcome,[6],inactive
same,AC50,[7],27.2 µM (active)
same,AC50,[8],56 µM (active)
same,outcome,[9],inactive
same,AC50,[10],27 µM (active)
same,outcome,[11],inactive
same,outcome,[12],inactive
same,outcome,[13],inactive
same,outcome,[18],inactive
same,outcome,[15],inactive
same,outcome,[16],inactive
same,outcome,[17],inactive
C[Si](O[Si](C)(C)C)O[Si](C)(C)C,outcome,[1],inactive
same,outcome,[2],inactive
same,outcome,[3],inactive
same,outcome,[4],inactive
same,AC50,[5],52.8 µM (active)
same,outcome,[6],inactive
same,outcome,[7],inactive
same,outcome,[8],inactive
same,outcome,[9],inactive
same,outcome,[10],inactive
same,outcome,[12],inactive
same,outcome,[13],inactive
same,outcome,[14],inactive
same,outcome,[18],inactive
same,outcome,[15],inactive
same,outcome,[16],inactive
same,outcome,[17],inactive
CO[Si](C)(OC)c1ccccc1,outcome,[1],inactive
same,outcome,[2],inactive
same,outcome,[3],inactive
same,outcome,[4],inactive
same,AC50,[5],130 µM (active)
same,outcome,[6],inactive
same,outcome,[7],inactive
same,outcome,[8],inactive
same,outcome,[9],inactive
same,outcome,[10],inactive
same,outcome,[11],inactive
same,outcome,[13],inactive
same,outcome,[19],inactive
same,outcome,[14],inactive
same,outcome,[18],inactive
same,outcome,[15],inactive
same,outcome,[16],inactive
same,outcome,[17],inactive
CC(C)(C#N)c1cc(Cn2cncn2)cc(C(C)(C)C#N)c1,outcome,[1],inactive
same,outcome,[2],inactive
same,outcome,[3],inactive
same,outcome,[4],inactive
same,outcome,[5],inactive
same,outcome,[6],inactive
same,outcome,[7],inactive
same,outcome,[8],inactive
same,outcome,[9],inactive
same,outcome,[10],inactive
same,outcome,[11],inactive
same,outcome,[14],inactive
same,outcome,[18],inactive
same,outcome,[15],inactive
same,outcome,[16],inactive
same,outcome,[17],inactive
COc1cc2ncnc(Nc3cccc(Cl)c3)c2cc1OC,outcome,[1],inactive
same,outcome,[2],inactive
same,outcome,[3],inactive
same,outcome,[4],inactive
same,outcome,[5],inactive
same,outcome,[6],inactive
same,AC50,[7],5.09 µM (active)
same,outcome,[8],inactive
same,outcome,[9],inactive
same,outcome,[10],inactive
same,outcome,[11],inactive
same,AC50,[12],19.5 µM (active)
same,outcome,[13],inactive
same,outcome,[18],inactive
same,outcome,[15],inactive
same,outcome,[16],inactive
same,outcome,[17],inactive
FC1(F)C(F)(F)C(F)(F)C2(F)C(F)(C1(F)F)C(F)(F)C(F)(F)C1(F)C(F)(F)C(F)(F)C(F)(F)C(F)(F)C12F (centres undefined),outcome,[1],inactive
same,outcome,[2],inactive
same,outcome,[3],inactive
same,outcome,[4],inactive
same,outcome,[5],inactive
same,outcome,[6],inactive
same,outcome,[7],inactive
same,outcome,[8],inactive
same,outcome,[9],inactive
same,outcome,[10],inactive
same,outcome,[11],inactive
same,outcome,[12],inactive
same,outcome,[13],inactive
same,outcome,[18],inactive
same,outcome,[15],inactive
same,outcome,[16],inactive
same,outcome,[17],inactive
